This is an account of results in PubChem BioAssay (Tox21).

“And” between values parts separate entries of the source, which are not always exact repeats. Equal values may be shown once. Inconclusive results are not listed. The source made the active and inactive calls. Calls come from the whole dose curve; as a rule, active = well fitted inhibition curve with a large enough effect in the repeat runs; inconclusive = weak or mixed curves, or effect the other way; inactive = no such curve, though single readings can be large or run the other way.
% is set by controls: 0 for no effect and ±100 for the full control effect; potency is the fitted concentration of half-maximal effect.

The assay in a line: qHTS assay to identify small molecule antagonists of the retinoic acid receptor (RAR) signaling pathway (AID 1159552; note: nearly all actives have a fitted effect of over 50% in size). To be noted: C3RL4 RARE luciferase reporter, retinol-stimulated, 6 h; series mostly up to 92.4 µM; activity, negative = inhibition: at the top concentration. From the text:
National Center for Advancing Translational Sciences [NCATS]
NIH Chemical Genomics Center [NCGC]
U.S. Environmental Protection Agency [EPA]
National Institutes of Environmental Health Sciences [NIEHS]
National Toxicology Program [NTP]
U.S. Food and Drug Administration [FDA]
All-trans Retinoic acid (atRA) is the potent natural metabolite of retinol and plays an important role in normal embryonic development and maintenance of cellular phenotype in adult animals. atRA is the activating ligand for the retinoic acid receptors (RARs) which form heterodimers with retinoid X receptors (RXRs) on the retinoic acid response element (RARE). Through activation of the RAR/RXRs nuclear receptors, atRA regulates the transcription of a large number of protein-coding genes and regulatory RNAs. Intracellular levels of atRA are controlled by the retinol signaling pathway (RSP) that regulates the biosynthesis and catabolism of atRA to maintain physiological levels. Chemicals that interfere with the RSP can cause abnormal intracellular levels of atRA and therefore are potential developmental toxicants. To assess compounds for the potential adverse effect on embryonic development through interfering with retinol signaling, a cell-based RARE luciferase reporter gene assay was used. C3RL4 cell line (OARSA/CFSAN/FDA, Laurel, MD) was used to screen Tox21 10K compound library for identifying inhibitors of the RSP.
Tox21 Assay Protocol Summary:
C3RL4 cells were seeded at 1,000/well in 4 uL of assay medium into white solid 1,536-well tissue culture plates (Greiner Bio-One North America Inc. Monroe, NC) using a Multidrop Combi (Thermo Scientific, Waltham, MA) dispenser. After incubation at 37 C and 5% CO2 for an overnight, 23 nL of compounds dissolved in DMSO, positive control or DMSO only were transferred by a Pintool station (Kalypsys, San Diego, CA). One ul of 1 uM (final concentration) of Retinol was added right after the compound addition by using a Flying Reagent Dispenser (FRD) (Aurora Discovery, San Diego, CA). After 6 hr incubation at 37 C and 5% CO2, 5 uL of Amplite Luciferase reagent (AAT Bioquest Inc. Sunnyvale, CA) was added to each assay plate using an FRD. Luminescence was quantified on a ViewLux plate reader (PerkinElmer, Waltham, MA) after 30 min incubation at room temperature.
As to `CCCCC1=NC2(CCCC2)C(=O)N1Cc1ccc(-c2ccccc2-c2nn[nH]n2)cc1`, the “activity, negative = inhibition” value is -8.4% [at 42.5 µM] (inactive).

Regarding `C=C(C)C(=O)OCC`, the “activity, negative = inhibition” value is -0.681% (inactive).

Regarding `Cc1oc2c(NC(=O)c3c(Cl)cccc3Cl)cccc2c1C(C)(C)O`, the “activity, negative = inhibition” value is -11.9% (inactive).

Regarding `O=C(OCCc1ccccc1)c1ccccc1`, the “activity, negative = inhibition” value is 97.3% (inactive).

With `CCO[Si](CCCCl)(OCC)OCC`, the “activity, negative = inhibition” value is -1.86% (inactive).

With `CC(CC=O)c1ccccc1` (stereo not given), the “activity, negative = inhibition” value was 90% (inactive).

For `O=C(O)C1(C(=O)Nc2ccc(Cl)cc2Cl)CC1`, the “activity, negative = inhibition” value is 6.27% (inactive).

Consider `COc1cc2nc(N3CCN(C(=O)C4COc5ccccc5O4)CC3)nc(N)c2cc1OC` (stereo not given), for which the “activity, negative = inhibition” value was -14.7% [at 42.5 µM] (inactive).

On to `COc1ccc(-c2nc3ccc(C4=NNC(=O)CC4C)cc3[nH]2)cc1` (stereo not given), for which the “activity, negative = inhibition” value is 30.9% [at 42.5 µM] (inactive).

On to `C=CC(=O)OCCOCCOC(=O)C=C`, for which the Potency was 48.8 µM (active).

For the molecule `O=C1C(O)=C(O)C(=O)C(O)=C1O`, the “activity, negative = inhibition” value is -16.5% [at 42.5 µM] (inactive).

On to `CCOC(=O)NCCOc1ccc(Oc2ccccc2)cc1`, for which the “activity, negative = inhibition” value was 38.7% (inactive).

On to `c1ccc(-c2ccccn2)nc1`, for which the “activity, negative = inhibition” value is 49.4% (inactive).

For `Cc1cccc(Nc2ccccc2)c1`, the “activity, negative = inhibition” value was 32.1% (inactive).

On to `C=C1[C@H]2CC[C@@H]3[C@H]2C(C)(C)CCC[C@]13C`, for which the “activity, negative = inhibition” value is -1.11% (inactive).

As to `CCOC(=O)C1=C[C@]2(CC)CCCN3CCc4c(n1c1ccccc41)[C@@H]32`, the “activity, negative = inhibition” value is -19.1% [at 42.5 µM] (inactive).

For `C#CCN(C)CCCOc1ccc(Cl)cc1Cl`, the “activity, negative = inhibition” value is 72.2% [at 42.5 µM] (inactive).

For `COc1cc(Cl)c(OC)cc1N`, the “activity, negative = inhibition” value was -20.3% (inactive).

Consider `CC(C)(O)c1ccc(CNC(=O)c2cccnc2Oc2ccc(F)cc2)cc1`, for which the “activity, negative = inhibition” value is 6.91% (inactive).

For `C[N+](C)(C)CCOC(=O)CCC(=O)OCC[N+](C)(C)C`, the “activity, negative = inhibition” value is 9.93% [at 42.5 µM] (inactive).

For `NC(N)=NCCC[C@H](N)C(=O)O`, the activity, negative = inhibition was 5.45% [at 8.39 µM] (inactive).

For the molecule `O=S(=O)(Oc1ccc(Cl)cc1)c1ccccc1`, the “activity, negative = inhibition” value is 114% (inactive).

Regarding `CCN(CC)c1ccc(C(=C2C=CC(=[N+](CC)CC)C=C2)c2cc(S(=O)(=O)O)ccc2S(=O)(=O)[O-])cc1`, the Potency was 11.9 µM (active).

For `C=CC(=O)OCCOCCOCCOCCOC(=O)C=C`, the Potency was 48.8 µM (active) and 42.9 µM (active).

As to `CCNc1cc(O)ccc1C`, the “activity, negative = inhibition” value is 19% (inactive).

As to `COc1cc(Cl)ccc1Oc1ccc(Cl)cc1Cl`, the “activity, negative = inhibition” value is 15.8% (inactive).

Take `OCCN1CCN(CCCN2c3ccccc3C=Cc3ccccc32)CC1`: the “activity, negative = inhibition” value is -5.01% [at 42.5 µM] (inactive).

For the molecule `CN(Cc1ccc(C(C)(C)C)cc1)Cc1cccc2ccccc12`, the “activity, negative = inhibition” value is -11.8% [at 42.5 µM] (inactive).

On to `C=CC(=O)OCCOc1ccccc1`, for which the Potency was 48.5 µM (active).

In the case of `COC(C)(C)CCO`, the “activity, negative = inhibition” value is 7.27% (inactive).

On to `CCCCC/C=C\C/C=C\CCCCCCCC(=O)NC(C)c1ccccc1` (stereo not given), for which the “activity, negative = inhibition” value was 9.47% [at 42.5 µM] (inactive).

As to `COCC(C)OC(C)=O` (stereo not given), the “activity, negative = inhibition” value is 0.277% (inactive).

Regarding `CC(C)(C)Cl`, the “activity, negative = inhibition” value was 15.4% (inactive).

Take `O=C(Nc1ccccc1)c1ccccc1O`: the “activity, negative = inhibition” value is 54.6% (inactive).

Turning to `Cc1ccccc1S(=O)(=O)O`, the “activity, negative = inhibition” value is 9.78% (inactive).

For the molecule `O=C(O)C(S)C(S)C(=O)O` (stereo not given), the “activity, negative = inhibition” value is 2% [at 42.5 µM] (inactive).

In the case of `O=C1OC(=O)C2C3C=CC(C3)C12` (stereo not given), the “activity, negative = inhibition” value was -3.79% (inactive).

Turning to `CCCCCCCCO[C@@H]1O[C@H](CO)[C@@H](O)[C@H](O)[C@H]1O`, the “activity, negative = inhibition” value was 9.26% (inactive).

As for `C=C(C)C(=O)OCCO`, the “activity, negative = inhibition” value was 18.9% (inactive).

In the case of `Cc1cc(C(=O)O)ccc1[N+](=O)[O-]`, the “activity, negative = inhibition” value is 41.5% (inactive).
